Results on 13 compounds are retold here after PubChem BioAssay (NCATS).

The target in experiment [1] is Lysosomal acid glucosylceramidase (Homo sapiens) (UniProt P04062). The experiment can be described thus: Glucocerebrosidase-p2 (AID 348; in the data active = potency below about 10 µM; also: potency is read from the fitted curve at half-maximal effect). As to conditions: purified GBA, blue fluorogenic substrate, 40 min. The essentials:
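Normal human glucocerebrosidase (0.2 nM) with blue fluorogenic substrate (80 uM final) in citrate/phosphate pH 5.9 with 10mM sodium taurocholate, 0.01% tween-20; 40 min RT, NaOH/glycine stop; fluorescence Ex 365/Em 440; AC50 from a titration from 0.6 nM upwards.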

Experiment [2] can be described thus: AP1 Signaling Pathway (AID 357).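 Also: ME-180 reporter cells stimulated with EGF at its EC50 level; % is scaled to controls: 0 for no effect and ±100 for the full control effect.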 As to conditions: ME-180 AP-1-bla reporter, EGF-induced, beta-lactamase ratio, 5 h; at 7.69 µM (top of the series) unless noted. The essentials: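 Beta-lactamase reporter under AP-1 response element, ME-180 background. Stimulus: EC50 EGF. Compound exposure 5 h, 37 °C. Detection: CCF4, 2.5 h RT, 460/530 nm. Values: AC50 from titration.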

Experiment [3] in a line: NFAT Signaling Pathway (AID 444).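 Also: carbachol stimulus at about its EC50 of 1 µM final; % is scaled to controls: 0 for no effect and ±100 for the full control effect.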 As to conditions: Jurkat NFAT-bla M1, carbachol, beta-lactamase ratio, 5 h; at 7.69 µM (top of the series) unless noted. In short, it runs like this: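 Jurkat cells carrying an NFAT-driven β-lactamase reporter and co-transfected muscarinic M1 receptor were treated with compound plus carbachol (1 uM final, an EC50 level) for 5 h at 37 °C. CCF4 loading followed for 1 h at RT; 460/530 nm ratio gave %activity.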

Experiment [4] can be described thus: Stat Signaling Pathway (AID 446).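 Also: ME-180 cervical cancer cells given 40 pM IL-6 alongside compound; SIE-controlled beta-lactamase reporter measured as 460/530 nm FRET emission ratio; % is scaled to controls: 0 for no effect and ±100 for the full control effect.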 To be noted: ME-180 SIE beta-lactamase reporter, IL-6 stimulated, 5 h; at 7.69 µM (top of the series) unless noted. In short, it runs like this:
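Emission at 460 and 530 nm (excitation 405 nm) reports SIE-controlled beta-lactamase in ME-180 cells. Cells received compound with 40 pM IL-6 for 5 hrs at 37 C; data scaled between 300 pM IL-6 and 125 nM JAK-inhibitor controls.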

Experiment [5] has as its target Glucocorticoid receptor (Homo sapiens) (UniProt P04150). Put plainly: GR-GFP Redistribution (AID 450;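 active = compounds whose dose series gives a full or clear partial fitted curve of increased nuclear translocation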; also: potency is read from the fitted curve at half-maximal effect). To be noted: U2OS GR-GFP nuclear translocation, laser cytometry, 2 h.
Experiment [6] has the same target. The experiment can be described thus: GR-EFC Redistribution (AID 451; calls by dose curve; also: potency is read from the fitted curve at half-maximal effect). To be noted: CHO-K1 GR-EFC translocation, beta-gal luminescence, 2 h. In short, it runs like this: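 CHO-K1 cells stably expressing nuclear-localized β-gal enzyme acceptor and GR fused C-terminally to the enzyme donor fragment; ligand-driven nuclear translocation restores β-gal by complementation. Compounds titrated up to 46 uM final, 2 h at 37 °C; luminescence read.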

The target of experiment [7] is Mitogen-activated protein kinase 10 (Mus musculus) (UniProt Q61831). The experiment can be described thus: JNK3 AlphaScreen Assay (AID 530).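 Also: kinase came from lysate of stimulated human HepG2 cells; % is scaled to controls: 0 for no effect and ±100 for the full control effect.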 As to conditions: JNK3 lysate, c-Jun phosphorylation; series mostly up to 11.4 µM. The essentials: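 Biotinylated GST-cJun(1-79) served as substrate for JNK3 in HepG2 lysates stimulated with IL-1beta and TNF-alpha. ATP was 10 uM final, pH 7.6. Ser73 phosphorylation was quantified by AlphaScreen (680 nm excitation).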

For experiment [8], the target named is 3',5'-cyclic-AMP phosphodiesterase 4B (Homo sapiens) (UniProt Q07343). Put plainly: qHTS Assay for Inhibitors of PDE-IV (AID 607; active = well fitted activation curve with a large enough effect in the main read-out, with a control signal flat, not every such curve was filed as active; also: % of control where 0% means no effect). As to conditions: HEK293 ACTOne CNG channel cells, membrane potential fluorescence; series mostly up to 22.9 µM. The essentials: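 The readout is membrane depolarisation from a cAMP-sensing CNG channel, detected with a potential dye at ex 535/em 590. Cells were HEK293-derived (endogenous PDE-IV) at 1000 cells/well, titrated up to 22.9 uM final.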
Sequence of 3',5'-cyclic-AMP phosphodiesterase 4B (Homo sapiens) (Q07343 whole entry, looked up): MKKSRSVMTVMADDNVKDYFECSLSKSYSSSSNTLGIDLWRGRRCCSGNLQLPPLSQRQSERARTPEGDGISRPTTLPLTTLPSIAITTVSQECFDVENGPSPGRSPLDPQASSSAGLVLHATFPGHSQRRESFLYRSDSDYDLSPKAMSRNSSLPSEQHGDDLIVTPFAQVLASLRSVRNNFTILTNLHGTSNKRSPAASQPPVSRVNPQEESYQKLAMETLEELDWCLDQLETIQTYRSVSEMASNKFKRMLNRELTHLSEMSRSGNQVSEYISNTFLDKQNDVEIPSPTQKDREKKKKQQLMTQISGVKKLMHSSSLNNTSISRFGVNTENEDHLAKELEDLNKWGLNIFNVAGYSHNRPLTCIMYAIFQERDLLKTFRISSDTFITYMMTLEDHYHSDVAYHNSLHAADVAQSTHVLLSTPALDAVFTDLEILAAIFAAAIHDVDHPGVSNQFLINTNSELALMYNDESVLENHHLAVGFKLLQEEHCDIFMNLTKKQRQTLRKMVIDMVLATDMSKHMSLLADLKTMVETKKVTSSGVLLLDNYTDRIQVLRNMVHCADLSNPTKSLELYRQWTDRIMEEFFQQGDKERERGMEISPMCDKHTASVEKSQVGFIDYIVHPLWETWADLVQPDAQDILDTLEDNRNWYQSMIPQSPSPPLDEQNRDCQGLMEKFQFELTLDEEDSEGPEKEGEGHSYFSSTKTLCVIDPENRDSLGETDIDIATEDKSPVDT
On the technique in general: In qHTS, concentration-response curves come from the screen itself.

Experiment [9] in a line: qHTS Assay for Identification of Small Molecule Agonists for Hypoxia Response Element Signaling Pathway (AID 914; active = well fitted activation curve with a large enough effect in the signal ratio, with a control signal flat, not every such curve was filed as active; the % refers to the signal ratio; also: % of control where 0% means no effect). As to conditions: ME-180 (cervical carcinoma) HRE-bla reporter, beta-lactamase ratio, CoCl2, 17 h; activation: active compounds read high. The essentials:
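AC50 values come from titration-series %Activity, taken as the 460/530nm ratio of CCF4 fluorescence (excitation 405nm). CellSensor HRE-bla ME-180 cells were treated 17 hours at 37 C with compound plus an EC50 level of CoCl2.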

For experiment [10], the target named is Cytochrome P450 3A4 (Homo sapiens) (UniProt P08684). Put plainly: qHTS Assay for Inhibitors and Substrates of Cytochrome P450 3A4 (AID 884; active = well fitted curve in the direction sought with a large enough effect; an effect the other way counts as inactive or inconclusive; also: potency is read from the fitted curve at half-maximal effect; nearly all actives have a fitted effect of over 50% in size). To be noted: recombinant CYP3A4, Luciferin-PPXE luminescence; series mostly up to 57.1 µM. The essentials:
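Luminescent readout of luciferin produced by CYP3A4 (20 nM) dealkylation of Luciferin-PPXE, 25 uM (its KM). NADPH-driven reaction ran 60 min at RT after 10 min compound preincubation; data scaled to 57 uM ketoconazole as 100% inhibition.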

Experiment [11] has the same target. Put plainly: qHTS Assay for Activators of Cytochrome P450 3A4 (AID 885; active = well fitted curve in the direction sought with a large enough effect; an effect the other way counts as inactive or inconclusive; also: nearly all actives have a fitted effect of over 65% in size). To be noted: recombinant CYP3A4, Luciferin-PPXE luminescence, 60 min; series mostly up to 11.4 µM. The essentials: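 Activators are scored by enhanced luminescence from CYP3A4 conversion of luciferin-PPXE (25uM, equal to KM) to luciferin, after 60 min at RT with an NADPH-regenerating system.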

The nature of experiment [12]: Confirmation and Secondary Assay for Modulators of Hemoglobin Beta Chain Splicing at IVS2 654 locus (AID 910; active = well fitted curve in the direction sought with a large enough effect; an effect the other way counts as inactive or inconclusive;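 also: per-well total GFP intensity by laser scanning cytometry after 2-day treatment; % of control where 0% means no effect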). To be noted: HeLa EGFP-654 splicing reporter, GFP fluorescence, 48 h; series mostly up to 38.3 µM. In short, it runs like this:
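HeLa cells stably carrying EGFP interrupted by mutant beta-globin IVS2-654 intron (CMV-driven) were treated with compound for 2 days at 37C; corrected splicing was scored as total peak GFP intensity per well (488 nm excitation, 500-520 nm emission).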

A short description of experiment [13]: Confirmation and Secondary Assay for Modulators of Hemoglobin Beta Chain Splicing at IVS2 705 locus (AID 930; active = well fitted curve in the direction sought with a large enough effect; an effect the other way counts as inactive or inconclusive;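 also: HeLa cells stably expressing the EGFP-705 splicing reporter; % of control where 0% means no effect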). To be noted: HeLa EGFP-705 splicing reporter, GFP fluorescence, 48 h; series mostly up to 38.3 µM. The essentials:
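Restored EGFP fluorescence after 2-day compound exposure reports splicing correction in IVS2-705 EGFP reporter HeLa cells; positive control was 500 nM splice-blocking PNA oligo. Signal measured as well total peak GFP intensity (488 nm excitation).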

For experiment [14], the target named is Cytochrome P450 2C19 (Homo sapiens) (UniProt P33261). Put plainly: qHTS Assay for Inhibitors and Substrates of Cytochrome P450 2C19 (AID 899; active = well fitted curve in the direction sought with a large enough effect; an effect the other way counts as inactive or inconclusive; also: nearly all actives have a fitted effect of over 60% in size; also: potency is read from the fitted curve at half-maximal effect). As to conditions: recombinant CYP2C19, luciferin-H EGE luminescence; series mostly up to 11.4 µM. The essentials: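 In 50mM KPO4, the reaction held 5nM enzyme and KM-level (10uM) Luciferin-H EGE; it ran 60 min at 37C after NADPH regeneration and a 10 min compound preincubation. Luminescence values were scaled to 57uM ketoconazole as complete inhibition.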
Sequence of Cytochrome P450 2C19 (Homo sapiens) (P33261 whole entry, looked up): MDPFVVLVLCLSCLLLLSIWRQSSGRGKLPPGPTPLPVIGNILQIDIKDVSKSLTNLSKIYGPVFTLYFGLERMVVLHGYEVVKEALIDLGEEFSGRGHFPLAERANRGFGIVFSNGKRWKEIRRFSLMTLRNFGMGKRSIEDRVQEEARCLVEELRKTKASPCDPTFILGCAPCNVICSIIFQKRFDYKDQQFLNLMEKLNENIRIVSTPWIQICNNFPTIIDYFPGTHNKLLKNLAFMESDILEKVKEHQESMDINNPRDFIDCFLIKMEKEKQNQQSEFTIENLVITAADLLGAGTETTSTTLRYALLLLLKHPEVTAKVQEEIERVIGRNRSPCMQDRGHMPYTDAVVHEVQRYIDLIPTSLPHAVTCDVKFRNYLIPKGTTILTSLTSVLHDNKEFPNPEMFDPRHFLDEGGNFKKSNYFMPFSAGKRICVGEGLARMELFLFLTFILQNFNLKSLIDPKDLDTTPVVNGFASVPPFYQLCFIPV

The structures appear in SMILES notation. A number with no mark means an inactive call. Records with an inconclusive call do not appear. Calls of active or inactive are those of the source. Unless noted, calls follow the shape of the dose curve; as a rule, active = well fitted curve in either direction with a large enough effect (not every such curve was filed as active); inconclusive = small, poorly fitted or top-dose-only effect, or another doubt; inactive = flat fitted curve, though single readings scatter.

Sequence of Glucocorticoid receptor (Homo sapiens) (P04150 whole entry, looked up, the tested form may be a part): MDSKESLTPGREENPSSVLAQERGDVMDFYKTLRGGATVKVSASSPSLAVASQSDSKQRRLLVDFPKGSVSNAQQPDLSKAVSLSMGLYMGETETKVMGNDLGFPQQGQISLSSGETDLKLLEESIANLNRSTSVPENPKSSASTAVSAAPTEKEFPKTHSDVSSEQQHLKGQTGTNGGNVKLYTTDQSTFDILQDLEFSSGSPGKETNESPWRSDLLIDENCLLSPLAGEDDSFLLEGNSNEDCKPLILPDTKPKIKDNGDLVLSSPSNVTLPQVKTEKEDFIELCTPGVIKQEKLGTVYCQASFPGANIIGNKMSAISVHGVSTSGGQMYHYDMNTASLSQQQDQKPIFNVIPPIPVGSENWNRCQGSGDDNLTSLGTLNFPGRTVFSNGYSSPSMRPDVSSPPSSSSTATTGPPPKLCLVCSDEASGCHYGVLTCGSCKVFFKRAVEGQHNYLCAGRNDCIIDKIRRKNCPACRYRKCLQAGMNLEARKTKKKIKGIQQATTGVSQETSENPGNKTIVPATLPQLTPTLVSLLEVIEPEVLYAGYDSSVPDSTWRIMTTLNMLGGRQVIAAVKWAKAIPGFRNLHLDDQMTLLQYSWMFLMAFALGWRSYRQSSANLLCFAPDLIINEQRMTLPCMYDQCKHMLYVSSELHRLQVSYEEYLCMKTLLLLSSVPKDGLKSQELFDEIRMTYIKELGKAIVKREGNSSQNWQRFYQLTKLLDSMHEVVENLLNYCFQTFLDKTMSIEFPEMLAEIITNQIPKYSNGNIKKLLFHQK
Sequence of Lysosomal acid glucosylceramidase (Homo sapiens) (P04062 whole entry, looked up): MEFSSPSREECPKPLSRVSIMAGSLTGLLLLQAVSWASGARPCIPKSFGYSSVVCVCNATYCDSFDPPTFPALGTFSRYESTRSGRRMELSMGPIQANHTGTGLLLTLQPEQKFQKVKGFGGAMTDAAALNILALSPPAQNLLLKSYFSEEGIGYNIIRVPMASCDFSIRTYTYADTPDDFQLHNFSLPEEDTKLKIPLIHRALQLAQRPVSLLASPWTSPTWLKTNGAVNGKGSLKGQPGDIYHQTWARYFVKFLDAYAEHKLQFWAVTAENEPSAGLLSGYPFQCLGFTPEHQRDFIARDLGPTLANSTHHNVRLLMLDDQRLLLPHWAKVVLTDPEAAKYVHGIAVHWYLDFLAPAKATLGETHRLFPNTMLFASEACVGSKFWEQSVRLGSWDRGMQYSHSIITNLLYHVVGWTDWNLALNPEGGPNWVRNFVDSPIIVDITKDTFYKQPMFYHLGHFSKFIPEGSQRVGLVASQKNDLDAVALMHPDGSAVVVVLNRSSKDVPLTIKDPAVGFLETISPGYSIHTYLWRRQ
Sequence of Cytochrome P450 3A4 (Homo sapiens) (P08684 whole entry, looked up): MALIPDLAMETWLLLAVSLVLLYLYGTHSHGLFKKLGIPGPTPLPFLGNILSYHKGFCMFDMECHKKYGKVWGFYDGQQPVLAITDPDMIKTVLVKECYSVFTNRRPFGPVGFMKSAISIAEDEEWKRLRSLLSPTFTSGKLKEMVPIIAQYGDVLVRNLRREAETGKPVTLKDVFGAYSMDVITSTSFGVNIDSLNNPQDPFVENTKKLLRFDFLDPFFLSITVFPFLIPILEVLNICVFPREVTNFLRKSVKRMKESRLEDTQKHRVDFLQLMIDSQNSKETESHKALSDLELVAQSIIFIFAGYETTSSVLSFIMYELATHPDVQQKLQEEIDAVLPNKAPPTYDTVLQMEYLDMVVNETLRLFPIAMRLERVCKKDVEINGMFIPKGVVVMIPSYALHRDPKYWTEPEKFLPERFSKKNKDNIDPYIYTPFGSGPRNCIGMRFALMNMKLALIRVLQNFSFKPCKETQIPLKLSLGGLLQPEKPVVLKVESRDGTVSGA

`O=C(CON1C(=O)c2ccccc2C1=O)c1ccccc1`: the Potency is above 11.4 µM in [1], above 46 µM in experiment [5] and above 9.22 µM in experiment [6]. Besides, the figures for the activity change, negative = inhibition in [2] and in experiment [3] were -3.99% and 4.1%, respectively. In [4], the activity, negative = inhibition was 1.01%. Also, the Potency result in [7] and in experiment [8] was “inactive” throughout. The activation in experiment [9] was -13.1%.

Regarding `NC(=O)CS(=O)C[C@H](N)C(=O)O` (some centres undefined), the Potency in experiment [1] was above 11.4 µM; in experiment [5], above 46 µM; in [6], above 9.22 µM. For the same compound, the activity change, negative = inhibition in experiment [2] was 23.6%; in experiment [3], 11%. In addition, the activity, negative = inhibition in experiment [4] is 5.38%. The Potency result in experiment [7] and in [8] was “inactive” throughout. In experiment [9], the activation is 18.8%.

With `CS(=O)(=O)Nc1cccc(-c2nc(NCc3cccnc3)c3ccccc3n2)c1`, the Potency in experiment [1] was above 11.4 µM; in experiment [5], above 46 µM; in [6], above 46 µM; in experiment [10] it was 2 µM (active). For the same compound, the activity change, negative = inhibition in [2] was -19.8%; in experiment [3], 23.6%. Also, the activity, negative = inhibition in experiment [4] was -19.5%. For the same compound, the Potency result in [7] and in experiment [11] was “inactive” each time. For the same compound, the compound was classed as inactive in [12] and in experiment [13].

As for `CC1(C)[C@@H]2CC[C@@]1(CS(=O)(=O)Nc1ccccc1)C(=O)C2`, the Potency is above 11.4 µM in experiment [1], above 46 µM in [5], above 9.22 µM in [6] and 2 µM (active) in experiment [14]. Also, the activity change, negative = inhibition is -11.4% in [2] and 4.16% in experiment [3]. The activity, negative = inhibition in [4] was -7%. For the same compound, the Potency entry in experiment [7] and in experiment [8] was “inactive” in each case.

In the case of `Cc1cc(=O)oc2cc(O)c(CN(C)CC(=O)O)cc12`, the results for the Potency in experiment [1], in experiment [5] and in experiment [6] were above 11.4 µM, above 46 µM and above 9.22 µM, respectively. Further, the activity change, negative = inhibition in experiment [2] is 8.78%; in [3] it was 10.9%. In addition, in [4], the activity, negative = inhibition is -5.54%. Moreover, the Potency result in experiment [7], in experiment [8] and in experiment [14] was “inactive” each time. Besides, the activation in experiment [9] was 2.1%.

With `O=C(O)c1cccc(N=Nc2c(S(=O)(=O)O)ccc3c2C(=O)c2ccccc2C3=O)c1O`, the Potency in experiment [1] is above 11.4 µM; in experiment [5], above 46 µM; in experiment [6], above 9.22 µM. The activity change, negative = inhibition in [2] was 9.86%; in experiment [3], -3.54%. The activity, negative = inhibition in experiment [4] is -9.02%. Further, the Potency entry in experiment [8] is “inactive”.

As for `Cc1cccc(CNc2nc(-c3ccc(C(=O)N(C)C)cc3)nc3ccccc23)c1`, the Potency is above 11.4 µM in [1], above 46 µM in [5] and above 46 µM in experiment [6]. Moreover, the activity change, negative = inhibition was -29.6% in [2] and 25.2% in experiment [3]. Also, the activity, negative = inhibition in experiment [4] is -18.6%. Besides, the Potency result in experiment [7] is “inactive”. For the same compound, the compound was classed as inactive in experiment [12] and in experiment [13].

As to `O=[N+]([O-])c1cccc(/C=N\NC2=CS(=O)(=O)C=C2)c1`, the Potency in [1] is above 11.4 µM; in experiment [5], above 46 µM; in [6], above 9.22 µM. Further, the activity change, negative = inhibition in [2] was 4.95%; in experiment [3] it was 14.6%. Also, in experiment [4], the activity, negative = inhibition was 5.97%. Besides, the Potency result in [7] and in experiment [8] was “inactive” throughout. The activation in [9] is 1.06%.

As for `COc1ccc(N(CC(=O)O)N=O)cc1`, the Potency in experiment [1] was above 11.4 µM; in experiment [5] it was above 46 µM; in experiment [6], above 9.22 µM. For the same compound, the activity change, negative = inhibition in [2] was 1.5%; in [3], 11.2%. Also, the activity, negative = inhibition in experiment [4] was 2.83%. Also, the Potency entry in experiment [7], in experiment [8] and in [14] was “inactive” in each case. The activation in experiment [9] is 10.3%.

As for `CC(C)(C)c1c2c(c(C(C)(C)C)c3c1OCN(Cc1ccccc1)C3)OCN(Cc1ccccc1)C2`, the Potency in experiment [1] is above 11.4 µM; in [5], above 46 µM; in experiment [6], above 9.22 µM. Also, the figures for the activity change, negative = inhibition in experiment [2] and in [3] were 0.594% and 0.0878%, respectively. Moreover, the activity, negative = inhibition in [4] was -2.37%. The Potency result in experiment [7], in experiment [8] and in [14] was “inactive” throughout.

Regarding `O=C(O)C[C@H](Sc1ccccc1)c1ccccc1`, the Potency in [1] was above 11.4 µM; in [5] it was above 46 µM; in experiment [6] it was above 9.22 µM. The activity change, negative = inhibition was 7.59% in experiment [2] and 8.06% in [3]. Also, the activity, negative = inhibition in [4] was -24.9%. Further, the Potency entry in experiment [7] and in experiment [8] was “inactive” each time. Further, the activation in experiment [9] was -1.84%.

Turning to `NC[C@H]1O[C@@H](n2cnc3c(=O)[nH]c(N)nc32)[C@@H](O)[C@@H]1O`, the Potency in [1] was above 11.4 µM; in [5], above 46 µM; in experiment [6] it was above 9.22 µM. Moreover, the activity change, negative = inhibition was -6.27% in experiment [2] and 5.35% in experiment [3]. In addition, the activity, negative = inhibition in experiment [4] was 3.9%. The Potency result in experiment [7] and in [8] was “inactive” in each case. For the same compound, the activation in experiment [9] was 4.86%.

In the case of `Cc1cc(=O)[nH]c2cc3oc4ccccc4c3cc12`, the Potency in experiment [1] was above 11.4 µM; in experiment [5], above 46 µM; in experiment [6], above 9.22 µM. The activity change, negative = inhibition was 6.73% in [2] and 8.67% in [3]. For the same compound, the activity, negative = inhibition in experiment [4] was -1.36%. The Potency result in [7] and in experiment [8] was “inactive” each time. The activation in [9] is -6.85%.
